This is a sample that favours compounds with a hit; in the whole collection about 3.5% have one here.
FBW7 act: human FBW7 E3 ligase activation, primary screen; AlphaScreen FBW7–phospho-cyclin E peptide binding, activator screen; normalized activity (activation), % at 26.1 µM; actives 0.13% (n = 650,000); AID 1259310; in the data active = normalized activity above about 1.9%;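 note: purified mutant Fbw7 with reduced substrate affinity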
TEAD-YAP block: TEAD-YAP interaction inhibition | HEK-TIYL cells, TEAD-Gal4/YAP UAS-luciferase luminescence | inhibition, % at 9.12 µM | actives 1.4% (n = 640,000); in the data active = inhibition above about 32%;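 note: 0% = median of test compound wells and 100% = reference inhibitor wells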
MITF inh: human MITF inhibition, primary screen; AID 1259374; AlphaScreen MITF homodimerization, bead proximity signal; inhibition, % at 2.6 µM; actives 0.91% (n = 650,000); in the data active = inhibition above about 50%;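 note: 0% = vehicle wells with protein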
GPR151 activ: human GPR151 activation; PathHunter beta-arrestin GPR151 cells, luminescence; Q8TDV0; activation, % at 11.2 µM; actives 1% (n = 650,000); in the data active = activation above about 4.9%;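 note: 0% = median of compound wells and 100% = cells with positive control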
Active calls of the source: *.

How did CCCN(CCC)C(=O)CSc1nc2c(sc(=S)n2-c2ccc(C)cc2C)c(=O)n1-c1ccccc1 do in these assays?
FBW7 act: 0; TEAD-YAP block: 1; MITF inh: -6; GPR151 activ: 4

What do the screens show for `O=C(O)CC1c2ccccc2CCN1S(=O)(=O)c1ccccc1` (centres undefined)?
FBW7 act: 0; TEAD-YAP block: 11; MITF inh: -1; GPR151 activ: 1

Results for O=C1OC2(CCCCC2)OC(=O)C1=Cc1ccc([N+](=O)[O-])o1 ?
FBW7 act: -1; TEAD-YAP block: 6; MITF inh: 66*; GPR151 activ: -1

How did Cc1cccc(C(=O)N[C@H](C(=O)Nc2nc3ccccc3[nH]2)C(C)C)c1 do in these assays?
FBW7 act: 0; TEAD-YAP block: 66*; MITF inh: -11; GPR151 activ: 0

Results for Nc1nc(Nc2ccc(N3CCOCC3)cc2)cc(Nc2nccc3ccccc23)n1 ?
FBW7 act: 0; TEAD-YAP block: 40*; MITF inh: 17; GPR151 activ: 1

Results for COCc1nnn(-c2nonc2N)c1C(=O)NNC(=O)C1CC1 ?
FBW7 act: 0; TEAD-YAP block: 3; MITF inh: -4; GPR151 activ: 0

What do the screens show for `CC(=O)N1CCc2c(sc(NC(=O)c3ccc(Br)cc3)c2C#N)C1`?
FBW7 act: 0; TEAD-YAP block: 41*; MITF inh: -2; GPR151 activ: 3

What do the screens show for `COc1ccccc1-c1ccc(N2CCN(C(=O)COc3ccccc3)CC2)nn1`?
FBW7 act: 7.6*; TEAD-YAP block: 5; MITF inh: -11; GPR151 activ: -1

Results for O=c1cc2oc3cc(O)c(O)cc3c(-c3cccnc3)c-2cc1O ?
FBW7 act: -1; TEAD-YAP block: 5; MITF inh: 100*; GPR151 activ: 1

Results for CCCSc1nnc(NC(=O)c2cccc(OC)c2)s1 ?
FBW7 act: 0; TEAD-YAP block: -4; MITF inh: 17; GPR151 activ: -2

What do the screens show for `COCCCNC(=O)c1ccc(SCc2cccc(OC)c2OC)c([N+](=O)[O-])c1`?
FBW7 act: 1; TEAD-YAP block: 61*; MITF inh: 4; GPR151 activ: 0

What do the screens show for `CC(=O)NC(CC(C)C)c1nnc2n1CCN(C(=O)c1csc(C)n1)CC2` (centres undefined)?
FBW7 act: 0; TEAD-YAP block: 5; MITF inh: 9; GPR151 activ: 5

How did CC(C)N(CCNc1nc(-c2cccc(N)c2)nc2c1ncn2-c1ccsc1)C(C)C do in these assays?
FBW7 act: 0; TEAD-YAP block: 59*; MITF inh: -6; GPR151 activ: 0

Results for COc1ccc(N2Cc3ccc(C(=O)NN)cc3C2)cc1 ?
FBW7 act: 0; TEAD-YAP block: -35; MITF inh: 26; GPR151 activ: 0

What do the screens show for `COc1ccccc1C(NC(=O)Cc1ccccc1)c1ccc2cccnc2c1O` (centres undefined)?
FBW7 act: -1; TEAD-YAP block: 29; MITF inh: 22; GPR151 activ: 0

How did COc1cc(CC(=O)OCC(=O)c2ccc3c(c2)OCCO3)cc(OC)c1OC do in these assays?
FBW7 act: 0; TEAD-YAP block: 52*; MITF inh: -5; GPR151 activ: 2

Results for Cc1cc(C)nc(/N=C(\N)Nc2cc(Cl)ccc2C)n1 ?
FBW7 act: 0; TEAD-YAP block: 5; MITF inh: 7; GPR151 activ: -2

What do the screens show for `Cc1ccc(OCC(=O)Nc2cccc(C(=O)O)c2)cc1`?
FBW7 act: 0; TEAD-YAP block: 69*; MITF inh: -10; GPR151 activ: 4

What do the screens show for `COc1cc(Nc2nccc(Nc3ccc4c(c3)OCO4)n2)cc(OC)c1OC`?
FBW7 act: 0; TEAD-YAP block: 34*; MITF inh: 3; GPR151 activ: 2

What do the screens show for `COc1ccc(NC(=O)c2cc(Br)ccc2Cl)cc1N1CCCC1=O`?
FBW7 act: 0; TEAD-YAP block: -14; MITF inh: 10; GPR151 activ: 1

What do the screens show for `Cc1ccc(NC(=O)N2CCCC2C(=O)Nc2ccccc2C)cc1` (centres undefined)?
FBW7 act: 6.3*; TEAD-YAP block: 0; MITF inh: 0; GPR151 activ: 0

What do the screens show for `O=C(Nc1c2c(nn1-c1ccccc1)CSC2)c1ccc(S(=O)(=O)N2CCCCC2)cc1`?
FBW7 act: 0; TEAD-YAP block: 7; MITF inh: 7; GPR151 activ: -1

How did CCOc1ccc(CSC2=NCCN2)cc1[N+](=O)[O-] do in these assays?
FBW7 act: -1; TEAD-YAP block: -5; MITF inh: 10; GPR151 activ: 0

How did Brc1ccc(-c2ccc(C3CCCCC3)cn2)cc1 do in these assays?
FBW7 act: 0; TEAD-YAP block: 63*; MITF inh: 6; GPR151 activ: 1

From PubChem BioAssay
